The panel holds about 83,000 compounds, 20% with a hit somewhere; the sample as a whole holds those more often.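 Values shown are percent growth following 48 h exposure of cells in 96-well plates to a single concentration of compound; below 10 was considered active.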 A number with no mark means an inactive call. Activity calls are given as the source filed them.
Test system: A498 renal
Assay: NCI-60 one-dose screen, 48 h (100 = growth as untreated, 0 = no growth, -100 = all killed)
Conditions: 10 µM unless noted

SMILES | growth
CC(C)(C)N1CCC1CN (stereo unspecified) | 88.5%
C=C1C(=O)O[C@H]2[C@H]1CC/C(COC(=O)c1cc3cc(OC)ccc3[nH]1)=C\CC[C@@]1(C)O[C@@H]21 | -95.3% (active)
CC[C@]1(O)C[C@@H]2CN(CCc3c([nH]c4ccccc34)[C@@](C(=O)OC)(c3cc4c(cc3OC)N(C)[C@H]3[C@@](O)(C(N)=O)[C@H](O)[C@]5(CC)[C@@H]6C[C@@H]6CN6CC[C@]43[C@@H]65)C2)C1 | -7.44% (active)
Cc1nn(-c2ccc(F)cc2)c2ncnc(Nc3ccc(NC(=O)Nc4ccc(Cl)c(C(F)(F)F)c4)cc3)c12 | 37.9%
O=C(N/N=C/c1ccccc1O)c1ccccc1Nc1ccnc(C(F)(F)F)c1 | -5.76% (active)
CC(=O)O[C@H]1[C@@H]2OC(=O)C(CSc3ccccc3)[C@@H]2C[C@H]2O[C@]2(C)CC/C=C(\C)CCC[C@@H]1C (stereo partly specified) | 116%
C#CCOc1ccc2ncnc(N3CCC(NC(=O)CCl)CC3)c2c1 | 29.9% [8.25 µM]
CCC(=O)c1ccc(Cl)s1 | 98.4%
O=C1CC[C@H](c2ccc(O)c3c2C(=O)[C@@H]2O[C@@H]2C3=O)c2cccc(O)c21 | 85%
COc1ccc(S(=O)(=O)N2CC3(COC3)C2)cc1NC(=O)c1[nH]c(C)c2c1CCCCC2=O | 69.8%
O=C1/C(=C/c2ccc3c(c2)OCO3)SC(=S)N1CCc1ccc(O)cc1 | 111%
Oc1ccccc1-c1nnc(CNc2ccc(Cl)cc2)o1 | 77.9%
Cc1ccc(OC(=O)c2ccc(Cl)cc2)cc1 | 114%
Cc1ccc(NC(=O)/C=C/c2ccccc2)c(C(N)=O)c1 | 53.8%
CN1CCN(CCCOc2cccc3nc(Nc4ccc(Cl)c(F)c4)ccc23)CC1 | 55.4%
NC1=C(Cl)C(=O)c2ccc(S(N)(=O)=O)cc2C1=O | -99.5% (active)
O=C1c2cc3c(cc2-c2c1c1ccc(Cl)cc1c(=O)n2CCCN1CCOCC1)OCO3 | 76.2%
FC(F)(F)c1nc2c(NCc3ccc(-c4ccccc4)cc3)cccc2[nH]1 | 48.7%

SMILES | growth
OC(c1cc2cc(Cl)c(Cl)cc2c2cc(C(F)(F)F)ccc12)C1CCCCN1 (stereo unspecified) | 48.1%
Brc1ccc(-c2csc(Nc3ccccn3)n2)cc1 | 91.3%
O=C(Cc1ccccc1Nc1c(Cl)cccc1Cl)NN1C(=O)/C(=C/c2ccc(Br)cc2)SC1=S | 107%
COc1ccc(C2CC(c3ccc(Cl)cc3)=NN2/C=C2\SC(=S)N(NC(=O)Cc3ccccc3Nc3c(Cl)cccc3Cl)C2=O)cc1 (stereo unspecified) | 72%
CCOC(=O)c1csc(NC(=O)COc2cccc(/C=C3\CSc4ccccc4C3=O)c2)n1 | 115%
Cn1cc(-c2nonc2-c2c[nH]c3ccccc23)c2cccnc21 | 17.1%
COc1cc(/C=C/c2cc(/C=C/c3ccc(O)c(OC)c3)n(-c3c(C)cccc3C)c(=O)n2)ccc1O | -6.94% (active)
COc1cccc(C2=NN3C(C2)c2cc(Br)cc(OC)c2OC32CCN(Cc3ccccc3)CC2)c1 (stereo unspecified) | 104%
CC(C)(C)c1cc(C(C)(C)C)cc(S(=O)(=O)Nc2cc3ccccc3cc2C(=O)NCCN)c1 | -2.57% (active)
O=C(N(c1ccccc1)c1ccccc1)n1ccc2nc(Cl)nc(Cl)c21 | 81%
Cc1[nH]c(-c2cc(N)ccc2Cl)c2c1C(=O)CCCC2 | 27%
NC(=O)c1cc(Cl)ccc1NC(=O)/C=C/c1ccccc1 | 54.1%
Cn1ncc2c(=O)nc3c(-c4ccccc4)n[nH]n3c21 | 112%
Cn1cc(C(=O)c2nc(-c3c[nH]c4ccc(Br)cc34)no2)c2cc(F)ccc21 | 107%
Cc1[nH]c(-c2ccc3cc[nH]c3c2)c2c1C(=O)CCCC2 | 44.4%
O=C1/C(=C(/c2ccccc2)N2CCOCC2)Cc2ccccc21 | 51.4%
Cn1c(NCCc2ccc(O)c(O)c2)nc2c1c(=O)n(Cc1ccc(Cl)c(Cl)c1)c(=O)n2C | 98.4%
Cc1nn(-c2ccc(F)cc2)c2ncnc(Oc3ccc(NC(=O)Nc4ccc(Cl)c(C(F)(F)F)c4)cc3)c12 | 99.2%

From PubChem BioAssay (NCI)
